Screening data as filed in PubChem.
FBW7 activator: activators of human E3 ligase FBW7. normalized activity (activation), % at 26.1 µM. AlphaScreen FBW7–phospho-cyclin E peptide binding, activator screen. 650,000 compounds, 0.13% hits. Q969H0; in the data active = normalized activity above about 1.9%;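 note: purified mutant Fbw7 with reduced substrate affinity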
TEAD-YAP block: TEAD-YAP interaction inhibition. HEK-TIYL cells, TEAD-Gal4/YAP UAS-luciferase luminescence. inhibition, % at 9.12 µM. 640,000 compounds, 1.4% hits; in the data active = inhibition above about 32%
GPR151 activ: activators of human GPR151; AID 1508602; PathHunter beta-arrestin GPR151 cells, luminescence; 650,000 compounds, 1% hits; activation, % at 11.2 µM; in the data active = activation above about 4.9%
MITF primary: blocks human microphthalmia-associated transcription factor | AlphaScreen MITF homodimerization, bead proximity signal | inhibition, % at 2.6 µM | 650,000 compounds, 0.91% hits | AID 1259374; in the data active = inhibition above about 50%
Target sequence (O75030 whole entry, looked up): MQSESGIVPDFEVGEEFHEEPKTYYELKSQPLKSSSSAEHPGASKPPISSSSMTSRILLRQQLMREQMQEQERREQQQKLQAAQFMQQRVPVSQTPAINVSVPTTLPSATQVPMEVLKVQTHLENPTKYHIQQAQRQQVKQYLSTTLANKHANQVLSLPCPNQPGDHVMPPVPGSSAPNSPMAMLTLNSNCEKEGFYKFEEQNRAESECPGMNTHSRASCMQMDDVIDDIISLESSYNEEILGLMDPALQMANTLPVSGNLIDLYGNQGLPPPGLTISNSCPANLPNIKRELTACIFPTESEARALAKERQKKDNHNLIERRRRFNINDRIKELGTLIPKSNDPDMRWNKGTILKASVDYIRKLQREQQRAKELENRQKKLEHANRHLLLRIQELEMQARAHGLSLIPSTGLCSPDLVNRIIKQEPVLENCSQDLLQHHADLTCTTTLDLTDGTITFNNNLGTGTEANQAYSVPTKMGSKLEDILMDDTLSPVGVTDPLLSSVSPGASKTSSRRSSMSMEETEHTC
GPR151 conf act: confirmation of human GPR151 activators; shares compounds with GPR151 activ; GPR151 PathHunter beta-arrestin cells, luminescence, 90 min; % of EA-reagent control over plate median; activation, % at 11.2 µM; 6,700 tested, under 10 active; AID 1508609;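 active = mean percent activation across replicates above the confirmation screen cutoff of 4.91%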
GPR119 counter: counter-screen for GPR151 activators: effect on human GPR119; activation, % at 11.2 µM; 6,700 compounds, 0.3% hits; shares compounds with GPR151 activ; GPR119 PathHunter beta-arrestin cells, luminescence, 90 min; 0 = compound-well median, 100 = enzyme-acceptor control;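 active = mean percent activation in the counterscreen above 29.09%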;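 note: counterscreen on off-target GPR119 to flag nonselective hits from the GPR151 activator screen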
Of the large screens only hits and unclear results are named; the others gave an inactive call (follow-up assays come after a bar, where shown). Hits are enriched below; roughly 3.5% of the tested compounds scored in any of these assays.

CCCCCNC(=O)c1c(O)c2c([nH]c1=O)CCCC2	GPR151 activ 18 | GPR151 conf act inactive | GPR119 counter inactive
COc1ccc(N=C2SC(C(=O)Nc3ccc(OC)cc3)CC(=O)N2CCc2ccccc2)cc1 (stereo unspecified)	none
CCOC(=O)c1ccccc1NC(=O)CN(c1ccc(OC)c(Cl)c1)S(C)(=O)=O	none
COc1ccc2cc(S(=O)(=O)NC3CCCCC3)ccc2c1	GPR151 activ 5.2 | GPR151 conf act inactive | GPR119 counter inactive
O=C1CCCN1CCn1cnc2c(NCc3cccc(C(F)(F)F)c3)nc(Nc3ccc(N4CCOCC4)cc3)nc21	GPR151 activ 5.6 | GPR151 conf act inactive | GPR119 counter inactive
Cc1ccnc2nc(C(=O)NC(C)(C)C)nn12	none
CSCC(=O)N1CCCC(C(=O)Nc2ccc(-c3cccc(F)c3)cc2)C1 (stereo unspecified)	GPR151 activ 5.6 | GPR151 conf act inactive | GPR119 counter inactive
CCCCNC(=O)c1cn(-c2ccc(F)cc2F)c(=O)c2ccccc12	none
COc1ccc(C(=O)NCCS(=O)(=O)NCCCOC(C)C)cc1	GPR151 activ 5.2 | GPR151 conf act inactive | GPR119 counter inactive
COc1cc(Br)c(Nc2nc(-c3c(C)nc4sccn34)cs2)c(Br)c1	none
O=[N+]([O-])c1ccccc1CN1CCC(N2CCN(c3ccccc3F)CC2)CC1	none
O=C1c2ccccc2C(=O)N1N1C(=O)c2cccc3c([N+](=O)[O-])ccc(c23)C1=O	none
COc1cc(OC)cc(-c2nnc(SCC(=O)c3cccc([N+](=O)[O-])c3)o2)c1	GPR151 activ 7.2 | GPR151 conf act inactive | GPR119 counter inactive
CCOC(=O)c1ccc(-n2c(C)cn3c4c(=O)n(CCC(C)C)c(=O)n(C)c4nc23)cc1	GPR151 activ 5.1 | GPR151 conf act inactive | GPR119 counter inactive
Cc1nc2ccc(Br)cc2c(Cl)c1CCC(=O)O	GPR151 activ 8.9 | GPR151 conf act inactive | GPR119 counter inactive
O=C(Nc1ccccc1Cl)C1CCCCC1	none
CN(C)c1ccc(NC(=O)Nc2ccc(Cl)cc2)cc1	none
Cc1ccc2ccc(C(Nc3ccccn3)c3ccc([N+](=O)[O-])cc3)c(O)c2n1 (stereo unspecified)	none
N#C/C(=C/Nc1cccc(Cl)c1Cl)c1nc(-c2ccc3c(c2)OCO3)cs1	none
CC1CN(c2cc(N3CCOCC3)c(F)cc2[N+](=O)[O-])CCN1C(=O)c1cccs1 (stereo unspecified)	GPR151 activ 7.6 | GPR151 conf act inactive | GPR119 counter inactive
COc1ccccc1CC(=O)NCC1COc2ccccc2O1 (stereo unspecified)	GPR151 activ 5.7 | GPR151 conf act inactive | GPR119 counter inactive
O=C(NCC1Cc2cccc(-c3ccncc3)c2O1)c1cccc(Cn2cccn2)c1 (stereo unspecified)	GPR151 activ 9.0 | GPR151 conf act inactive | GPR119 counter inactive
COc1cccc(NC(=O)CSc2cn(CC(=O)N3CCC(C)CC3)c3ccccc23)c1	GPR151 activ 5.1 | GPR151 conf act inactive | GPR119 counter inactive
Cc1ccc(CNC(=O)c2sccc2-n2cccc2)cc1	GPR151 activ 5.6 | GPR151 conf act inactive | GPR119 counter inactive
Cc1cc(Nc2ccc3c(c2)OCO3)nc(Nc2ccc(N3CCOCC3)cc2)n1	TEAD-YAP block 93, GPR151 activ 10.0 | GPR151 conf act inactive | GPR119 counter 71
CC(=O)Nc1ccc(NC(=O)NC2CC(=O)N(c3ccc(C)cc3)C2)cc1 (stereo unspecified)	none
CCC(=O)N1CCN(c2ccc(NC(=O)c3ccco3)cc2)CC1	GPR151 activ 5.4 | GPR151 conf act inactive | GPR119 counter inactive
Cc1ccc(NC(=O)c2cnc(SCc3cccnc3)n(C)c2=O)cc1C	GPR151 activ 10.0 | GPR151 conf act inactive | GPR119 counter inactive
Cc1ccc(C(=O)NNC2=NCCC2)cc1	GPR151 activ 5.6 | GPR151 conf act inactive | GPR119 counter inactive
c1ccc(-c2cnn3c(NCc4cccs4)ccnc23)cc1	none
COc1cc(/C=N/Nc2nnc(C(C)(C)C)c(=O)n2N)ccc1O	none
CC(C)(C)c1ccc(OCC(=O)Nc2cccc(-c3nc4ncccc4o3)c2)cc1	none
C/C(=N\NC(=O)CCc1ccccc1)c1ccc(Br)cc1	GPR151 activ 5.9 | GPR151 conf act inactive | GPR119 counter inactive
CN(C)CC(C)(O)c1ccc2c(c1)CN(Cc1ccc3c(c1)OCCO3)CCO2 (stereo unspecified)	GPR151 activ 4.9 | GPR151 conf act inactive | GPR119 counter inactive
COc1ccc(-n2cc(C(=O)NC3CCC(C)CC3)c3ccccc3c2=O)cc1 (stereo unspecified)	GPR151 activ 5.0 | GPR151 conf act inactive | GPR119 counter inactive
c1ccc(CNc2nc(Nc3ccncc3)nc3c2ncn3-c2ccccc2)cc1	GPR151 activ 6.6 | GPR151 conf act inactive | GPR119 counter inactive
Oc1cccc(Nc2nc(NCc3ccco3)c3ccccc3n2)c1	none
COc1ccccc1NC(=O)c1ccc(SCC(=O)NCc2ccco2)c([N+](=O)[O-])c1	none
Cc1cc([N+](=O)[O-])ccc1-c1ccc(C(=O)NC(C)(C)C)o1	GPR151 activ 7.7 | GPR151 conf act inactive | GPR119 counter inactive
NS(=O)(=O)c1ccc(N2N=C(C(F)(F)F)/C(=C/c3ccc(-c4ccc5c(c4)C(=O)NC5=O)o3)C2=O)cc1	none
C=CCn1c(SCCCC)nc2c(c1=O)C1(CCCC1)Cc1ccccc1-2	none
COc1ccccc1N1CCN(C(=S)NC(=O)c2ccc(Br)cc2)CC1	none
COc1ccc(OCC(=O)Nc2ccc3oc(=O)ccc3c2)cc1	GPR151 activ 5.8 | GPR151 conf act inactive | GPR119 counter inactive
CCOC(CNC(=O)c1sc2ncn(CC(=O)Nc3ccccc3OC)c(=O)c2c1C)OCC	none
COc1ccc(NC(=O)Nc2ccc(F)cc2F)c([N+](=O)[O-])c1	GPR151 activ 5.0 | GPR151 conf act inactive | GPR119 counter inactive
CN1CCN(CCCCOc2cccc(C(F)(F)F)c2)CC1	none
Cc1ccc(CNC(=O)c2csnn2)cc1	GPR151 activ 13 | GPR151 conf act inactive | GPR119 counter inactive
COc1ccccc1C1(CC(=O)N(C)Cc2nonc2C)CC(=O)N(C2CCCC2)C1=O (stereo unspecified)	none
COc1ccc(Cc2nn3c(-c4ccc(C)cc4)nnc3s2)cc1	GPR151 activ 6.4 | GPR151 conf act inactive | GPR119 counter inactive
Cc1ccc(NC(=O)C(=O)NCC(c2ccc3c(c2)OCO3)N2CCN(C)CC2)c(C)c1 (stereo unspecified)	GPR151 activ 6.5 | GPR151 conf act inactive | GPR119 counter inactive
Cc1cc(N2CCOCC2)nc(N2CCN(C(=O)Cc3cccs3)CC2)n1	GPR151 activ 11 | GPR151 conf act inactive | GPR119 counter inactive
COC(=O)c1cc(Nc2ccc(C)cc2)c2cccc(F)c2n1	none
COc1cc(CN2CCN(S(=O)(=O)c3ccc(NC(C)=O)cc3)CC2)ccc1OCc1ccccc1	none
CCOc1ccc(C(=O)C2CCN(S(=O)(=O)c3ccc(NC(C)=O)cc3)CC2)cc1	none
